Test results from the supplement of paper PMC7801607.

What was measured:
CHO = assay: % viability of CHO cells (MTT); higher = less toxic; conditions: 48 h
In short: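 After overnight attachment of CHO cells seeded at 10^6 cells/well in 200 µL, the medium was exchanged for fresh medium holding compound at 2 or 20 µM. Exposure lasted 48 h. Survival was read with the colorimetric tetrazolium (MTT) assay and expressed as percent of untreated cells.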

HepG2-A16-CD81 = assay: % inhibition of HepG2 viability (CellTiter-Glo); higher = more toxic; conditions: 5 µM;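 also: HepG2-A16-CD81 hepatoma cells plated as in the liver-stage assay but without sporozoites, with DMSO wells as negative and 25 µM puromycin as positive control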
[1] = tested on: Plasmodium falciparum NF54 stage IV/V gametocytes; assay: % inhibition of gametocyte viability (PrestoBlue); higher = more inhibition; conditions: 48 h
In short: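 Compound at 1 or 5 µM was incubated with Stage IV/V NF54 gametocytes (2% gametocytaemia, 5% haematocrit) for 48 h at 37 °C, stationary and hypoxic. A 2 h PrestoBlue step followed, with fluorescence read at 612 nm on transferred supernatant. Inhibition of gametocyte viability, in percent, was normalised to vehicle and kill controls from a single run.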

[2] = tested on: Plasmodium falciparum NF54 asexual blood stage; assay: % inhibition of asexual blood stage proliferation (pLDH); higher = more inhibition; conditions: 72 h
In short: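 Compound was tested at 2 or 20 µM against Plasmodium falciparum NF54 ring stages (1% haematocrit, 2% parasitaemia) for 72 h at 37 °C in 4% CO2, 3% O2 and 93% N2. Survival was read at 620 nm with the parasite lactate dehydrogenase assay, and inhibition of asexual proliferation was given as a percentage of controls.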

[3] = tested on: Plasmodium falciparum NF54 stage IV/V gametocytes; assay: % inhibition of gametocyte viability (ATP bioluminescence); higher = more inhibition; conditions: 24 h
In short: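 Compound at 1 or 5 µM was tested on stage IV/V NF54 gametocytes, enriched on density gradients and plated at 30,000 per well in 96-well plates. After 24 h at 37 °C, ATP was quantified by Promega BacTiter Glo bioluminescence. Values are percent inhibition of gametocyte viability from one run, normalised to controls.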

[4] = tested on: Plasmodium falciparum NF54 stage IV/V gametocytes; assay: % inhibition of gametocyte viability (luciferase reporter); higher = more inhibition; conditions: 48 h
In short: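 Percent inhibition came from luminescence and was normalised to controls in a single run. Gametocytes (stage IV/V, NF54-Pfs16-GFP-Luc line, 2% gametocytaemia, 2% haematocrit) were treated with compound at 1 or 5 µM and incubated for 48 h at 37 °C without agitation under hypoxia. Readings used 30 µL lysate with 30 µL Promega luciferin substrate on a GloMax-Multi+ reader, integrating for 10 s.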

Row | SMILES | % viability of CHO cells (CHO; 2 µM) | % viability of CHO cells (CHO; 20 µM) | % inhibition of HepG2 viability (HepG2-A16-CD81) | % inhibition of gametocyte viability ([1]; 1 µM) | % inhibition of gametocyte viability ([1]; 5 µM) | % inhibition of asexual blood stage proliferation ([2]; 2 µM) | % inhibition of asexual blood stage proliferation ([2]; 20 µM) | % inhibition of gametocyte viability ([3]; 1 µM) | % inhibition of gametocyte viability ([3]; 5 µM) | % inhibition of gametocyte viability ([4]; 1 µM) | % inhibition of gametocyte viability ([4]; 5 µM)
1 | O=c1cc(OCc2ccccc2)ccn1Cc1ccccc1 | 82.6% | 98.7% | -3.88% | 14.1% | 6.4% | 6.62% | 51.5% | < 0% | < 0% | < 0% | < 0%
2 | C=C[C@]1(C)C[C@@H](OC(=O)CS[C@@H]2C[C@H]3CC[C@@H](C2)N3C)[C@]2(C)[C@H](C)CC[C@]3(CCC(=O)[C@H]32)[C@@H](C)[C@@H]1O | 77.8% | 48.9% | 7.56% | < 0% | 2.51% | 68.8% | 104% | 1.57% | 7.83% | < 0% | < 0%
3 | CC(=O)NC[C@H]1CN(c2ccc(N3CCSCC3)c(F)c2)C(=O)O1 | 105% | 91.5% | 4.22% | < 0% | < 0% | 37.1% | 49.9% | < 0% | < 0% | < 0% | < 0%
4 | CN(C)CC(=O)Nc1ccc2[nH]c(=O)c3ccccc3c2c1 | 97.8% | 109% | -2.53% | < 0% | < 0% | 24.3% | 32.5% | 11.1% | 2.31% | < 0% | 4.93%
5 | CCc1cc(Cc2cnc(N)nc2N)cc2c1N(C)CCC2C (stereo unspecified) | 96.1% | 110% | 7.88% | < 0% | < 0% | 16.7% | 95.1% | < 0% | < 0% | < 0% | < 0%
6 | CN(C)[C@@H]1C(=O)C(C(N)=O)=C(O)[C@@]2(O)C(=O)C3=C(O)c4c(O)c(NC(=O)CN5CCCC5)cc(F)c4C[C@H]3C[C@@H]12 | 99.3% | 125% | 21% | 13.1% | < 0% | 72.1% | 88% | < 0% | < 0% | < 0% | < 0%
7 | O=c1cc(NCCCN[C@@H]2CCOc3c(Br)cc(Br)cc32)[nH]c2ccsc12 | 275% | 54.3% | 21.6% | 17.8% | 12.4% | 42.9% | 78.3% | < 0% | < 0% | < 0% | 11.8%
8 | O=C(c1nc2c(C(F)(F)F)cc(C3CC3)cn2c1Cl)N1CCN([C@H]2CC[C@H](O)CC2)C(=O)C1 | 100% | 116% | 0.895% | 28.7% | 6.18% | 14.7% | 46.1% | 10.1% | 1.45% | 3.76% | < 0%
9 | CC(=O)Oc1ccccc1C(=O)Nc1ncc([N+](=O)[O-])s1 | 91.3% | 111% | 3.62% | 14.9% | 28.5% | 14.2% | 71.2% | 10.5% | 5% | 0.222% | 17.6%
10 | Nc1nc(C(F)(F)F)cc2c1[nH]c(=O)n2Cc1ccccc1 | 89.2% | 102% | 8.47% | 2.55% | 20.9% | 2.26% | 35% | < 0% | < 0% | 18.1% | < 0%
11 | COc1ccc(NC(=O)CC2Sc3ncnn3C2=O)cc1 (stereo unspecified) | 99.9% | -0.591% | 10.8% | < 0% | 2.6% | 29.9% | 26.3% | 0.572% | 16.9% | < 0% | 15.3%
12 | CCOc1ccc(/C=N/NC(=O)C2CC2c2ccc(C(C)(C)C)cc2)cc1OCC (stereo unspecified) | 96.4% | 63.6% | -8.74% | < 0% | 1.6% | 18.7% | 37.8% | < 0% | < 0% | 17.9% | < 0%
13 | O=C(Cc1ccccc1F)Nc1nc2ccccc2[nH]1 | 104% | 87.3% | 7.61% | 5.47% | 21.8% | 37.1% | 29.8% | < 0% | < 0% | < 0% | < 0%
14 | CCNC(=O)Nc1cn2c(-c3ncc(CC)cn3)cc(-c3cccnc3)cc2n1 | 91.8% | 58.4% | 0.015% | 19.9% | 36.7% | 46% | 88.1% | 7.29% | 24.5% | 1.08% | 6.06%
15 | CC(C)(C)c1cccc(-c2nc3cc(C(=N)N)ccc3[nH]2)c1O | 98.4% | 106% | -1.3% | < 0% | 41.8% | 21.4% | 79.9% | 0.668% | 3.93% | < 0% | 14.8%
16 | Nc1ccc2oc(=O)ccc2c1I | 72.9% | 60% | -2.48% | < 0% | < 0% | 29.8% | 37.3% | < 0% | < 0% | 3.24% | 2.65%
17 | CCC(CC)[C@H](NC(C)=O)[C@@H]1[C@H](O)[C@@H](C(=O)O)C[C@H]1NC(=N)N | 88.2% | 59.8% | -1.38% | < 0% | < 0% | 31% | 22.4% | < 0% | < 0% | 0.62% | 2.25%
18 | CC(=O)N1CCN(c2ccc(OCC3COC(Cn4ccnc4)(c4ccc(Cl)cc4Cl)O3)cc2)CC1 (stereo unspecified) | 105% | 60.1% | 0.653% | 6.22% | < 0% | 2.92% | 64.4% | < 0% | < 0% | < 0% | < 0%
19 | CC(C)Nc1nc2cc(Cl)c(Cl)cc2n1[C@H]1O[C@@H](CO)[C@H](O)[C@@H]1O | 71.9% | 56.9% | -5.75% | 17.6% | 14% | 66.8% | 55.9% | < 0% | < 0% | < 0% | < 0%
20 | CC[C@@]1(O)C(=O)OCc2c1cc1n(c2=O)Cc2cc3c(CN(C)C)c(O)ccc3nc2-1 | 88.8% | 67.7% | 35% | 21.5% | 26.1% | 14.3% | 82.3% | 6.83% | < 0% | 1.24% | 5.33%
21 | NCc1ccc(S(N)(=O)=O)cc1 | 83.8% | 129% | 6.22% | 7.26% | 15.6% | 24% | 96.5% | < 0% | < 0% | < 0% | < 0%
